# PAFAH2 inh: inhibitors of human PAFAH2. Q99487. 340,000 compounds, 0.99% hits. inhibition, % at 3.39 µM. recombinant PAFAH2, FP-rhodamine activity probe, fluorescence polarization;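 active = inhibition above the mean over all tested compounds plus 3 SD, cut at about 30% in these data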;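 note: inhibitors block probe labeling of enzyme so polarization drops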
# Fam108B counter: counter-screen for RBBP9 inhibitors: inhibitors of mouse Fam108B; inhibition, % at 9.51 µM; 300,000 compounds, 0.33% hits; recombinant Fam108B, FP-Rh probe fluorescence polarization;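 active = inhibition above the screen mean inhibition plus 3 SD, computed separately per campaign, cut at about 18% in these data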;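 note: inhibitors lower polarization as less probe binds the enzyme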
# PME-1 primary: PME-1 (human) inhibition. recombinant PME-1, FP-Rh probe fluorescence polarization. Q9Y570. inhibition, % at 5.9 µM. 320,000 compounds, 0.53% hits. AID 2130;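 active = inhibition above the campaign mean of all compounds plus 3 SD, cut at about 26% in these data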;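 note: competitive labeling of PME-1 active site by serine hydrolase directed probe; inhibitors block probe labeling so polarization falls and inhibition rises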
# Target sequence (Q9Y570 whole entry, looked up): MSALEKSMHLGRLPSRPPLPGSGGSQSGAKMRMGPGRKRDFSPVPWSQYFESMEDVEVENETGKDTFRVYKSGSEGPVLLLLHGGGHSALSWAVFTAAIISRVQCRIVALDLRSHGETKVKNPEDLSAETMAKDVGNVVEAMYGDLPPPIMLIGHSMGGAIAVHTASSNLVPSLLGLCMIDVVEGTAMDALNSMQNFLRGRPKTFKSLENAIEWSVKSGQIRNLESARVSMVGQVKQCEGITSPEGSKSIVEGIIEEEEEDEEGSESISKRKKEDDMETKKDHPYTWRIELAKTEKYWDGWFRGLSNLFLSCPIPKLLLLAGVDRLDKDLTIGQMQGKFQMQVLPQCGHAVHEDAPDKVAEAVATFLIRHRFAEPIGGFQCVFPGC
# PAFAH1B3 FP inh: PAFAH1B3 (human) inhibition. Q15102. recombinant PAFAH1B3, FP-rhodamine probe, fluorescence polarization. inhibition, % at 3.39 µM. 340,000 compounds, 0.28% hits;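 active = inhibition above the screen-wide average of all tested compounds plus 3 SD, cut at about 25% in these data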
# PAFAH1B2 FP inh: blocks human PAF acetylhydrolase 1b catalytic subunit 2; recombinant PAFAH1B2, FP-rhodamine activity probe, fluorescence polarization; P68402; AID 492953; inhibition, % at 3.39 µM; 340,000 compounds, 1.2% hits;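 active = inhibition above the mean of all tested compounds plus 3 SD, cut at about 24% in these data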
# Target sequence (P68402 whole entry, looked up): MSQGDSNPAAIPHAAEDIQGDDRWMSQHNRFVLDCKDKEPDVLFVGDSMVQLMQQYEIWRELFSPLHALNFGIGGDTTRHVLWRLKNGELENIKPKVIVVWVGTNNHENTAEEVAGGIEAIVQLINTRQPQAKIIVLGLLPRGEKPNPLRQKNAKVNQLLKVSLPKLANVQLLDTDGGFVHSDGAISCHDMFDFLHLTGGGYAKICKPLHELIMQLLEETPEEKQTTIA
# pPAFAH FP inh: inhibitors of human plasma PAF acetylhydrolase (pPAFAH); AID 463082; inhibition, % at 3.39 µM; Q13093; recombinant pPAFAH, FP-rhodamine probe fluorescence polarization; 330,000 compounds, 1.5% hits;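 active = inhibition above the mean inhibition across the screen plus 3 SD, cut at about 25% in these data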;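 note: inhibitors block binding of the rhodamine activity-based probe so polarization drops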
# Fam108b confirm: confirmation of mouse Fam108b serine hydrolase inhibitors; shares compounds with Fam108B counter; recombinant Fam108b, FP-Rh probe fluorescence polarization; inhibition, % at 9.51 µM; 930 compounds, 44% hits;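 active = inhibition above a limit from the primary screen, the mean over all compounds plus 3 SD, cut at about 19% in these data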;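 note: inhibitors free the probe so polarization falls as inhibition rises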
# Fam108b inh: mouse ABHD17B inhibition | shares compounds with Fam108B counter | recombinant Fam108b, gel-based ABPP, fluorophosphonate probe | inhibition, % at 20 µM | 260 compounds, 44% hits; in the data active = inhibition above about 40%
# pPAFAH confirm: pPAFAH (human) inhibition, confirmed. shares compounds with pPAFAH FP inh. recombinant pPAFAH, FP-Rh probe fluorescence polarization. inhibition, % at 3.39 µM. 2,300 compounds, 72% hits. AID 463230;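 active = mean inhibition of the triplicate above the hit cutoff set for the earlier primary screen, cut at about 25% in these data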
# PAFAH2 confirm: confirmation of human PAFAH2 inhibitors. recombinant PAFAH2, FP-rhodamine activity probe, fluorescence polarization. 2,300 compounds, 65% hits. shares compounds with PAFAH2 inh. inhibition, % at 3.39 µM. AID 493030;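 active = mean inhibition over three repeats above a set limit taken from the earlier primary screen, cut at about 30% in these data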;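 note: inhibitor blocks binding of rhodamine activity probe so polarization falls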
# PAFAH1B3 conf FP: confirmation of human PAFAH1B3 inhibitors | shares compounds with PAFAH1B3 FP inh | recombinant PAFAH1B3, FP-Rh activity-based probe, fluorescence polarization | inhibition, % at 3.39 µM | 390 compounds, 30% hits | AID 493032;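 active = average inhibition over triplicate runs above the hit cutoff set in the earlier primary screen, cut at about 25% in these data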
# Numbers stand for hits; i = inactive; nt = no result given; + = active, no number. A selection: hits, their analogues and other compounds. The true share with any hit is near 2.9%.
SMILES,PAFAH2 inh,Fam108B counter,PME-1 primary,PAFAH1B3 FP inh,PAFAH1B2 FP inh,pPAFAH FP inh,Fam108b confirm,PAFAH1B3 conf FP,others
O=C(COc1coc(CN2CCc3ccccc3C2)cc1=O)Nc1cccc(Cl)c1,i,i,i,i,i,i,nt,nt,
Clc1cccc(C2Nc3cccc4cccc(c34)N2)c1,i,i,i,i,i,i,nt,nt,
COc1cc(OC)cc(-c2nnc(Nc3nc4c(F)cccc4s3)o2)c1,36,19,61,i,i,i,i,nt,PAFAH2 confirm=31
O=C(COc1ccc2ccccc2c1)Nc1cccc2c1C(=O)NC2=O,nt,i,i,nt,nt,i,nt,nt,
CN=c1scc(-c2cccs2)n1/N=C/c1ccc(O)c(O)c1O,i,i,31,i,i,51,nt,nt,pPAFAH confirm=65
CC(OC(=O)c1cccc(N2C(=O)c3ccccc3C2=O)c1)C(=O)Nc1ccc(N(C)C)cc1 (stereo not given),i,i,i,i,i,i,nt,nt,
O=c1oc2cc(O)ccc2cc1-c1nc2c(s1)CCc1ccccc1-2,i,22,i,33,i,i,23,i,
CCOc1ccc2nc3cc(NCc4ccc(OC)cc4)ccc3c(N)c2c1,i,24,i,i,i,38,i,nt,pPAFAH confirm=i
Cc1cccc(C(C)C)c1NC(=O)C1CN(S(=O)(=O)c2ccccc2)CCN1S(=O)(=O)c1ccccc1 (stereo not given),i,i,i,i,i,i,nt,nt,
CCOc1ccc(-c2csc(/C(C#N)=C\c3ccc(O)c([N+](=O)[O-])c3)n2)cc1,i,25,i,35,i,i,i,i,
CCCN(CCC)C(=O)CCSCCC(=O)N(CCC)CCC,i,i,i,i,i,i,nt,nt,
O=C1Nc2ccc(Br)cc2C12NNc1ccccc1O2 (stereo not given),i,21,38,27,i,29,i,i,
O=c1oc(-c2cccs2)nc2c1cnn2-c1ccccc1,66,20,i,i,i,i,23,nt,PAFAH2 confirm=54
O=C(O)C1Nc2c(Cl)cc(Cl)cc2C2C=CCC12 (stereo not given),82,33,i,i,36,81,24,nt,pPAFAH confirm=43
COc1ccc(S[C@@H](CCN2CC[C@H](NC(=O)OCc3ccccc3)CCC2=O)c2ccccc2)cc1,i,nt,nt,i,i,i,nt,nt,
O=C(O)C1Nc2c(O)cccc2C2C=CCC12 (stereo not given),50,66,i,40,36,88,57,nt,pPAFAH confirm=42
O=C(Nc1ccc(N2CCOCC2)cc1)Nc1ccc2nc(-c3ccco3)c(-c3ccco3)nc2c1,i,26,65,28,i,45,i,i,pPAFAH confirm=i
O=[N+]([O-])c1cc(Br)c(O)c(/C=N/Nc2nnnn2-c2cccc3ccccc23)c1,35,40,49,i,i,34,54,nt,PAFAH2 confirm=i
O=c1[nH]c(Nc2ccccc2)cc2ccccc12,i,24,i,31,i,i,37,i,Fam108b inh=i
CN(C)C(=O)CCc1ccc2c3c([nH]c2c1)[C@]1(CCC2CCCC2)[C@@H](C(=O)N2CCOCC2)C[C@H](CC(=O)NCCCn2ccnc2)C(=O)N1CC3,i,nt,nt,i,i,i,nt,nt,
CCOc1cc(/C=C2\C(=O)N(c3nc(-c4ccc(Br)cc4)cs3)N=C2c2ccccc2)ccc1O,55,42,i,i,i,41,42,nt,Fam108b inh=90;PAFAH2 confirm=45
CC(C)(C)c1ccc(C(=O)NCC(=O)OCC(=O)NC(=O)NC2CCCC2)cc1,i,nt,i,i,i,i,nt,nt,
Cc1ccc(CONS(=O)(=O)c2cc(C)ccc2C)cc1,i,nt,i,i,i,i,nt,nt,
COc1ccc(NC(=O)c2cccc(N3C(=O)c4ccc(C(=O)Nc5ccc(OC)c(O)c5)cc4C3=O)c2)cc1O,i,21,i,26,i,i,26,i,
COc1ccc(C(F)(F)F)cc1N/C=C/c1nnnn1-c1ccc(C)cc1,i,i,i,i,i,i,nt,nt,
SMILES,PAFAH2 inh,Fam108B counter,PME-1 primary,PAFAH1B3 FP inh,PAFAH1B2 FP inh,pPAFAH FP inh,Fam108b confirm,PAFAH1B3 conf FP,others
CCNc1ccccc1CP(=O)(c1ccccc1)c1ccccc1O (stereo not given),nt,25,70,nt,nt,42,i,nt,pPAFAH confirm=i
CN(C)S(=O)(=O)c1cccc(NC(=S)N/N=C/c2cc(Br)ccc2O)c1,34,29,38,i,i,i,i,nt,PAFAH2 confirm=i
O=C(Cn1cc([N+](=O)[O-])cn1)NC1CCCCCC1,i,i,i,i,i,i,nt,nt,
CCOC(=O)C1=CN(Cc2cccc(F)c2)S(=O)(=O)NC1c1ccccc1 (stereo not given),i,nt,nt,i,i,i,nt,nt,
COc1cc(OC)c2cc(C(=O)N/N=C/c3ccccc3O)[nH]c2c1,i,29,32,29,i,i,i,i,
O=C(COC(=O)c1ccccc1C(=O)N1CCN(c2ccc(F)cc2)CC1)NCc1ccccc1,i,i,i,i,i,i,nt,nt,
CCN(CC)c1ccc(/C=N/Nc2nc3ccccc3[nH]2)c(O)c1,i,21,i,27,i,i,19,26,
C=CCn1c(NC(=O)c2ccccc2Cl)c(C#N)c2nc3ccccc3nc21,i,49,i,60,i,i,i,i,
Cc1ccc2nc(-c3ccccc3O)c(Nc3ccc4c(c3)OCCO4)n2c1,i,i,i,i,i,i,nt,nt,
COc1ccc2[nH]c(=O)c(CN(Cc3nnnn3Cc3ccco3)C3CCCCC3)cc2c1,i,i,i,i,i,i,nt,nt,
O=C(c1ccc(S(=O)(=O)N2CCCC2)cc1)N(c1ccccc1)C1C=CS(=O)(=O)C1 (stereo not given),i,i,i,i,i,i,nt,nt,
N#Cc1ccc(OCC(=O)OCC(=O)c2ccccc2)cc1,i,nt,nt,i,i,i,nt,nt,
O=[N+]([O-])c1ccc(N/N=C/c2c[nH]c3ccccc23)c(S(=O)(=O)Nc2ccc(Cl)cc2)c1,i,38,i,30,i,i,+,i,
CCOC(=O)C1=CN(Cc2ccco2)S(=O)(=O)NC1c1ccc(Br)cc1F (stereo not given),i,nt,nt,i,i,i,nt,nt,PAFAH2 confirm=i
O=C(Cn1cc(SCc2ccc(F)cc2)c2ccccc21)N1CCOCC1,i,i,i,i,i,i,nt,nt,
COc1cccc(-n2c(-c3ccccc3)c[nH]c2=S)c1,i,i,i,i,i,i,nt,nt,
Nc1nonc1N/N=C/c1c(O)ccc2ccccc12,i,24,30,31,i,i,i,i,
CCN(Cc1ccncc1)C(=O)C1CCC(=O)N(Cc2ccc(Cl)cc2)C1 (stereo not given),i,i,i,i,i,i,nt,nt,
